Compound activity deposited in PubChem BioAssay by National Center for Advancing Translational Sciences (NCATS).
HCV inh: blocks hepatitis C virus | Huh7.5.1 HCVcc-Cre infection, luciferase reporter, 44 h | Potency, µM (doses to about 41.8 µM), for inactives: top-dose activity change, negative = inhibition, most hits filed as inhibitors | hit rate 3.4% among 340,000; further: potency means the concentration at half of the fitted maximal effect
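Cells seeded at 1,000/well and cultured 4 h, then compounds added followed by HCVcc-Cre virus (~0.5 moi). After 44 h further culture, luciferase substrate was added, plates held 15 min at room temperature, and luminescence read for 15 sec.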
Vaccinia mCherry: vaccinia inhibition (mCherry reporter). hit rate 0.63% among 310,000. Vaccinia virus mCherry reporter infection, fluorescence. Potency, µM (series often up to 36.5 µM), for inactives: at the top dose activity change, negative = inhibition, actives largely listed as inhibitors. AID 720579; calls by dose curve; tested in A549 cells; further: potency means the concentration at half of the fitted maximal effect; nearly all actives have a fitted effect of over 35% in size
Sm TGR block: inhibitors of Schistosoma mansoni thioredoxin glutathione reductase | Q962Y6 | Potency, µM (series often up to 114 µM), without a hit: at the top dose activity change, negative = inhibition, hits mostly inhibitors | purified TGR, DTNB reduction, TNB absorbance 405 nm | hit rate 3% among 360,000; further: potency means the concentration at half of the fitted maximal effect; nearly all actives have a fitted effect of over 60% in size
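TGR 20 nM + NADPH 100 uM (dispensed conc.), cpd preinc 15 min RT; start with NADPH (500 uM addition) then DTNB (15 mM addition). Kinetic TNB absorbance, 405 nm filter. Four-parameter Hill fit across titration.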
FMDV inh: blocks foot and mouth disease virus; FMDV antiviral cell-based qHTS; Potency, µM (highest dose often 57.9 µM), for inactives: at the top dose activity change, negative = inhibition, most hits filed as inhibitors; hit rate 1.2% among 410,000; calls by dose curve; tested in HEK293T cells; further: read-out not given here; potency means the concentration at half of the fitted maximal effect; nearly all actives have a fitted effect of over 45% in size
VACV Venus inh: inhibitors of vaccinia virus (Venus reporter). Potency, µM (highest dose often 36.5 µM), for the others: top-dose activity change, negative = inhibition, hits mostly inhibitors. Vaccinia virus Venus reporter expression, fluorescence. hit rate 0.46% among 330,000; calls by dose curve; tested in A549 cells; further: potency means the concentration at half of the fitted maximal effect; nearly all actives have a fitted effect of over 30% in size
HCMV inh: human cytomegalovirus inhibition; HFF cells, HCMV-luciferase reporter, 72 h; active compounds read low; activity change, negative = inhibition, % at 57.5 µM; hit rate 4.5% among 410,000; in the data active means activity change below about -60%; inconclusive means no clear call, values can overlap the other calls; inactive means above about -39%
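Luciferase read-out from HCMV-luciferase-infected HFFs (MOI 1 PFU/cell) 72 h post infection at 37C; compounds added after 16 h cell attachment; activity normalized between buffer-only basal and Salinomycin (10uM) inhibitor controls.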
The depositor's hits bear a star; i = inactive; ? = inconclusive; / = no result shown; + = active, no number; [ ] = remark or other dose. The list is not random: actives were taken first. Their share in the collection is about 9.3%. Unless noted, the call rests on the fitted dose curve; in most records, active means well fitted curve in the direction sought with a large enough effect; inconclusive means small, poorly fitted or top-dose-only effect, or another doubt; inactive means no such curve, though single readings can be large; an effect the other way counts as inactive or inconclusive. On the % scale 0 is the no-effect control and ±100 the full control effect.

SMILES	HCV inh	Vaccinia mCherry	Sm TGR block	FMDV inh	VACV Venus inh	HCMV inh
Cc1oc2ncn(C)c(=O)c2c1C(=O)NCCCN1CCCC(C)C1 (stereo unspecified)	/	-5%	0%	3%	-18%	6
O=C(NC(=S)Nc1ccccc1N1CCOCC1)c1ccc(Br)cc1	?	/	-40%	0%	/	-66*
O=C(Nc1ccc2c(c1)CCCN2C(=O)c1cccs1)c1ccc(F)c(F)c1	/	-19%	-2%	?	-19%	?
CC(C)(C)c1ccc(NC(=O)N2CCCN(c3ccc([N+](=O)[O-])cn3)CC2)cc1	-76%	i	3%	32µM*	?	-73*
CS(=O)(=O)Nc1ccc(C2=NN(S(=O)(=O)c3ccc(F)cc3)C(c3ccco3)C2)cc1 (stereo unspecified)	-23%	/	14µM*	?	/	-3
Cc1ccsc1C(=O)Nc1cc(Cl)ccc1-n1cncn1	7.1µM*	i	/	34%	-12%	52
C#CCOCCOCCOCCNc1nc(N2CCN(C(=O)CCCCCCCCCCNC(=O)[C@@H]([C@H](C)O)n3cc(C)nn3)CC2)nc(N2CCN(C(=O)CCCCCCCCCCNC(=O)[C@@H]([C@H](C)O)n3cc(C)nn3)CC2)n1	-24%	-7%	-30%	-9%	?	-74*
Cc1cc(N2CCOCC2)n2nc(C)c(-c3ccccc3)c2n1	11µM*	/	8%	?	?	64
CN1CCN(CC#CC2(O)CCCCC2)CC1	13%	i	-11%	/	-12%	-3
COc1ccc(-c2nc3ccccc3nc2-c2ccc(OC)c(OC)c2)cc1OC	-23%	/	3%	-19%	/	-9
COc1ccc(CC(=O)Nc2ccc(C(=O)Nc3nccs3)cc2)cc1OC	-6%	-25%	-6%	-15%	-19%	7
CC(=O)Nc1ccc(NC(=O)C2(c3cccs3)CCOCC2)cc1	/	-2%	3%	-6%	-6%	+
Fc1ccccc1-c1nnc2ccc3ccccc3n12	-8%	i	1%	-17%	-16%	46
Fc1cccc(F)c1[B-](F)(F)F	-3%[8.37 µM]	4%	/	-6%	-6%	-4
O=C(N/N=C/c1sc(N2CCOCC2)nc1-c1ccccc1)c1cccc(S(=O)(=O)N2CCOCC2)c1	?	/	-8%	-20%	/	-100*
COC(=O)C1=C(C)NC(=S)NC1c1ccc(N(CCCl)CCCl)cc1Cl (stereo unspecified)	?	i	/	?	-23%	?
O=C(c1ccco1)N1CCN(C(=O)C(Cc2ccccc2)NS(=O)(=O)c2cccs2)CC1 (stereo unspecified)	16%	/	25µM*	17%	/	24
Cc1ccc(S(=O)(=O)N2CCC3(CC2)OCCN3S(=O)(=O)c2c(C)cc(C)cc2C)cc1	10µM*	-8%	3%	-13%	1%	4
O=C(Cc1ccc(NC(=O)C2CCCN(C(=O)CCc3ccccc3)C2)cc1)Nc1cccc(C(=O)N2CCCCC2)c1 (stereo unspecified)	7.9µM*	-22%	/	?	?	?
Cc1cc(C)cc(NC(=O)Nc2ccc(NC(=O)c3ccccc3O)cc2)c1	?	-11%	2%	-14%	-29%	-8
CN1/C(=C\C=Nc2ccccc2)C(C)(C)c2ccccc21	-28%	-3%	-17%	?	37%	?
Cc1ccc(NC(=O)c2ccc(OC(F)(F)F)cc2)cc1S(=O)(=O)N(C)C	3.2µM*	?	-3%	32µM*	?	-99*
O=C(NC1CCN(Cc2ccc(Cl)cc2Cl)CC1)c1ccccc1	?	i	6%	?	-16%	-81*
CC(=O)n1cc([C@@H]2C=C(C(=O)N3CCN(Cc4ccc5c(c4)OCO5)CC3)O[C@H](OCCCCO)C2)c2ccccc21	?	-14%	-6%	?	-21%	-35
CN(C)S(=O)(=O)Oc1ccsc1C(=O)Nc1ccccc1Cl	?	/	-6%	-23%	/	-13
SMILES	HCV inh	Vaccinia mCherry	Sm TGR block	FMDV inh	VACV Venus inh	HCMV inh
CCC(=O)N1c2ccccc2CC1C(=O)NCc1cccc(C)c1 (stereo unspecified)	/	-2%	-2%	22%	6%	3
COCc1cc(N2CCCCC2)nc(-c2ccccc2)n1	5.6µM*	-1%	0%	-8%	4%	?
Cc1nn2c(NCc3ccccn3)c3c(nc2c1-c1ccccc1)CCC3	-67%	10µM*	25µM*	?	?	-83*
C/C(=N\NC(=O)NC1CCCCC1)c1ccc(Cl)s1	3.2µM*	-2%	-6%	18%	-4%	11
COc1ccccc1C=NNc1ccc([N+](=O)[O-])cn1	9%	-15%	/	2%	-1%	20
COc1cc(C(=O)Nc2ccc3c(c2)OCCO3)ccc1OC(F)F	?	/	-8%	-12%	/	121
CC1(c2ccccc2)NC(=O)N(CC(=O)NCCC2=CCCCC2)C1=O (stereo unspecified)	-4%	-16%	10%	8%	-4%	-69*
Cc1cccc(OCC(=O)NCc2ccccc2)c1	18%	-13%	-3%	15%	-15%	16
O=C(NN1CCOCC1)c1cc(-c2ccc(Br)s2)nc2ccccc12	?	/	2%	-10%	/	-25
CNc1nc2c(C)cccn2c(=O)c1C=NCc1ccccc1	-27%	?	0%	-28%	-18%	3
COc1cc(OC)cc(C(=O)NC(=S)Nc2ccc(Cl)c(C(=O)O)c2)c1	21%	/	22µM*	-13%	/	21
O=C(NC(=S)NCc1ccccc1)c1ccccc1	-10%	i	/	35%	-12%	-15
Cc1cc(NC(=O)CSc2nccn2-c2ccc(Cl)cc2)no1	-22%	/	2%	?	-1%	-6
O=C(NCc1cccnc1)c1cc(C2CCCCN2C(=O)OCc2ccccc2)on1 (stereo unspecified)	/	22%	/	-2%	-8%	1
COc1cccc(OCCN2CCN(c3ncnc4c3cnn4-c3ccccc3)CC2)c1	7.1µM*	/	18%	?	/	0
CSc1cccc(NC(=O)c2ccc(CN3CCc4ccccc4C3)cc2)c1	8.9µM*	-19%	-9%	?	?	-61*
COc1ccc(C)cc1-n1c(N)c(C#N)c(C#N)c1-c1ccc(OC)c(OC)c1OC	-29%	/	5%	2%	-14%	0
CC(C)C[C@H](NC(=O)c1nc[nH]c1C(=O)NC(c1ccccc1)c1ccccc1)C(=O)OC(C)(C)C	1%	?	5%	-19%	?	-63*
O=C(c1cc(COc2ccc(F)c(F)c2)on1)N1CCN(C/C=C/c2ccccc2)CC1	?	?	-16%	0%	?	-10
CC(=O)N1CCCc2cc(S(=O)(=O)N3CCCC(C(=O)Nc4ccc(C)c(F)c4)C3)ccc21 (stereo unspecified)	/	-11%	0%	?	-16%	-38
